The record followed here is PubChem BioAssay (NCATS).

Results filed as inconclusive are left out. Values without a mark were called inactive. The source made the active and inactive calls. The call rests on the fitted dose curve; in most records, active means well fitted curve in the direction sought with a large enough effect; inconclusive means small, poorly fitted or top-dose-only effect, or another doubt; inactive means no such curve, though single readings can be large; an effect the other way counts as inactive or inconclusive.

The subject of one experiment is TAB113. Put plainly: qHTS profiling for inhibitors of Plasmodium falciparum proliferation (AID 504749). Further: nearly all actives have a fitted effect of over 60% in size. Further: potency means the concentration at half of the fitted maximal effect. Particulars: P. falciparum in erythrocytes, SYBR Green DNA, 72 h; series mostly up to 28.7 µM. The gist of the method:
(§1)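 Parasite proliferation within erythrocytes, 72 h exposure. Endpoint: SYBR Green I fluorescence after overnight lysis at room temperature. Controls: 0.29 uM artemisinin, DMSO.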
For orientation: Quantitative high-throughput screening tests each substance at several concentrations.

Another experiment relates to TAB165. Described as above. Particulars: P. falciparum in erythrocytes, SYBR Green DNA, 72 h; series mostly up to 28.7 µM. The procedure, abridged:
as §1

Experiment [1] concerns HaCat. Put plainly: Cytotoxic Profiling of Annotated Libraries Using Quantitative High-Throughput Screening (AID 1296008). Further: nearly all actives have a fitted effect of over 60% in size. Further: potency means the concentration at half of the fitted maximal effect. On max response: on the % scale 0 is the no-effect control and ±100 the full control effect. The following applies: Five cell lines viability, CellTiter-Glo ATP luminescence, 48-72 h; max response: active compounds read low. The gist of the method:
(§2)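 Compounds were pin-transferred onto cells and incubated 48 or 72 hr at 37 degree Celsius, 95% humidity. CellTiter-Glo was added, plates sat 10 min at room temperature, then ATP-coupled luminescence was imaged as the viability read-out.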
A general note: ATP-based viability assays read luminescence as a measure of living cells.

The subject of the next experiment is KB-3-1. The experiment is described as above. Particulars: Five cell lines viability, CellTiter-Glo ATP luminescence, 48-72 h; max response: active compounds read low. The gist of the method:
as §2

The subject of the next experiment is NIH3T3. The description is as above. Particulars: Five cell lines viability, CellTiter-Glo ATP luminescence, 48-72 h; max response: active compounds read low. The gist of the method:
as §2

Experiment [2] deals with HACAT. The experiment in a line: qHTS assay to identify novel small-molecules to repurpose for Merkel cell carcinoma treatment (AID 1296009). Further: nearly all actives have a fitted effect of over 60% in size. Further: potency means the concentration at half of the fitted maximal effect. The following applies: MCC and control cell lines, CellTiter-Glo viability, 72 h; at 44.8 µM (top of the series) unless noted. The procedure, abridged:
(§3)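 qHTS format: cells treated with library compounds in DMSO across 8 (NPC) or 11 (MIPE) concentrations. Readout after 72 hr at 37 degree celsius was CellTiter-Glo luminescence.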

The next experiment deals with MCC-13. The description is as above. Particulars: MCC and control cell lines, CellTiter-Glo viability, 72 h; series mostly up to 46 µM. The gist of the method:
as §3

In a further experiment the test system is MKL-1. The experiment is described as above. Particulars: MCC and control cell lines, CellTiter-Glo viability, 72 h; series mostly up to 46 µM. The gist of the method:
as §3

In a further experiment the test system is MKL-2. Described as above. Particulars: MCC and control cell lines, CellTiter-Glo viability, 72 h; series mostly up to 46 µM. The gist of the method: as §3
The test system of the next experiment is UISO. The experiment is described as above. The following applies: MCC and control cell lines, CellTiter-Glo viability, 72 h; series mostly up to 46 µM. The procedure, abridged:
as §3

Another experiment has as its system C33A. Put plainly: Primary qHTS to identify gynecologic anti-cancer compounds using libraries of approved drugs and bioactive compounds (AID 1345084). Further: on the % scale 0 is the no-effect control and ±100 the full control effect; nearly all actives have a fitted effect of over 55% in size. Particulars: Gynecologic cancer cell panel viability, ATPlite luminescence, 48 h; series mostly up to 57.5 µM. The procedure, abridged:
(§4)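 In this quantitative HTS, cell killing is estimated from loss of ATP-dependent luciferase light. Cells see five compound concentrations over a 48 h exposure.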

Another experiment concerns CAOV3. The description is as above. Particulars: Gynecologic cancer cell panel viability, ATPlite luminescence, 48 h; series mostly up to 57.5 µM. The procedure, abridged:
as §4

The subject of another experiment is CASKI. The experiment is described as above. Particulars: Gynecologic cancer cell panel viability, ATPlite luminescence, 48 h; series mostly up to 57.5 µM. The gist of the method: as §4
The test system of the next experiment is W2. Put plainly: qHTS profiling for inhibitors of Plasmodium falciparum proliferation (AID 504749). Further: nearly all actives have a fitted effect of over 60% in size. Further: potency means the concentration at half of the fitted maximal effect. Particulars: P. falciparum in erythrocytes, SYBR Green DNA, 72 h; series mostly up to 28.7 µM. The procedure, abridged:
as §1

For the next experiment, the system named is CRL-7250. The experiment in a line: Cytotoxic Profiling of Annotated Libraries Using Quantitative High-Throughput Screening (AID 1296008). Further: nearly all actives have a fitted effect of over 60% in size. Further: potency means the concentration at half of the fitted maximal effect. On max response: on the % scale 0 is the no-effect control and ±100 the full control effect. Particulars: Five cell lines viability, CellTiter-Glo ATP luminescence, 48-72 h; max response: active compounds read low. The gist of the method:
as §2

In the next experiment the test system is HEK293. The experiment is described as above. The following applies: Five cell lines viability, CellTiter-Glo ATP luminescence, 48-72 h; max response: active compounds read low. The gist of the method:
as §2

For the next experiment, the system named is MCC-26. The experiment in a line: qHTS assay to identify novel small-molecules to repurpose for Merkel cell carcinoma treatment (AID 1296009). Further: nearly all actives have a fitted effect of over 60% in size. Further: potency means the concentration at half of the fitted maximal effect. The following applies: MCC and control cell lines, CellTiter-Glo viability, 72 h; series mostly up to 46 µM. The procedure, abridged: as §3
For another experiment, the system named is WaGa. The description is as above. The following applies: MCC and control cell lines, CellTiter-Glo viability, 72 h; series mostly up to 46 µM. The gist of the method:
as §3

Turning to `Cc1c(C)n(CCN(C)C)c2ccc(C(=O)OCCN(C)C)cc12`, the Potency entry in the experiment with TAB113, in the experiment on TAB165, in the experiment on MCC-13, in the experiment on MKL-1, with MKL-2 and in the experiment with UISO was “inactive” in each case. Also, the Potency entry with C33A, with CAOV3 and in the experiment on CASKI was “inactive” each time. For the same compound, the compound was classed as inactive with HaCat [1] and in the experiment with HACAT [2]. The max response in the experiment with KB-3-1 was 2.08%. Moreover, the Potency in the experiment with NIH3T3 was 7.5 µM (active).

`O=C(CCCN1CCC(O)(c2ccc(Br)cc2)CC1)c1ccc(F)cc1`: the Potency in the experiment on W2 was 1.44 µM (active). Further, the figures for the max response in the experiment on CRL-7250, in the experiment on HaCat [1] and in the experiment with KB-3-1 were 2.7%, -2.82% and 3.87%, respectively. The Potency entry in the experiment on MKL-1, in the experiment with MKL-2, in the experiment on C33A and in the experiment on CASKI was “inactive” each time.

Consider `O=c1c(-c2ccccc2)c1-c1ccccc1`, for which the Potency with TAB165 is 10 µM (active); in the experiment with W2, 15.1 µM (active); in the experiment on HEK293, 23.7 µM (active); in the experiment with MKL-1, 26.6 µM (active); in the experiment with MKL-2, 13.3 µM (active); with UISO, 26.6 µM (active). The Potency in the experiment on WaGa is 18.8 µM (active). Besides, in the experiment on MCC-26, the Potency entry is “inactive”.

In the case of `CC(=O)Oc1ccc2c(c1)CC[C@@H]1[C@@H]2CC[C@]2(C)[C@@H](O)CC[C@@H]12`, the max response in the experiment on CRL-7250 is -2.1%; in the experiment with HaCat [1], -1.57%; with NIH3T3, 2.78%. For the same compound, the Potency result in the experiment with MCC-13, in the experiment on MCC-26, with C33A, with CAOV3 and with CASKI was “inactive” in each case.

Turning to `C[C@]12CC[C@H]3[C@@H](CCC4=CC(=O)CC[C@@]43C)[C@@H]1CC[C@@H]2C(=O)CO`, the max response in the experiment on CRL-7250 was -11.9%; in the experiment on KB-3-1, -3.06%; in the experiment with NIH3T3, -2.44%. Further, the Potency result with MCC-13, with MCC-26, in the experiment on MKL-1, in the experiment on MKL-2, in the experiment on UISO and with WaGa was “inactive” each time. Besides, the Potency entry with C33A and in the experiment with CASKI was “inactive” in each case.

On to `CCCOC(C(=O)OC1CCN(C)CC1)(c1ccccc1)c1ccccc1`, for which the Potency in the experiment on W2 is 6.01 µM (active). For the same compound, the values for the max response in the experiment with CRL-7250, in the experiment on HaCat [1] and in the experiment on NIH3T3 were -3.11%, -26.2% and 4.34%, respectively. Further, the Potency result in the experiment on MCC-13, in the experiment with MCC-26, with MKL-1, with UISO, with C33A and in the experiment on CASKI was “inactive” throughout.

As to `CN=C(NC#N)NCCSCc1csc(N=C(N)N)n1`, the Potency result in the experiment with TAB113, in the experiment on TAB165, in the experiment with W2, with MCC-13, with MCC-26 and in the experiment with MKL-1 was “inactive” throughout. For the same compound, the Potency result with MKL-2, in the experiment with UISO, with WaGa, with C33A, in the experiment with CAOV3 and in the experiment on CASKI was “inactive” in each case. In addition, the max response in the experiment on CRL-7250 was 1.65%; with HaCat [1] it was 3.38%; in the experiment on NIH3T3, 4.93%.

For the compound `COc1c(C)c2c(c(O)c1C/C=C(\C)CCC(=O)O)C(=O)OC2`, the Potency is 3.98 µM (active) in the experiment on TAB113; 1.58 µM (active) in the experiment with TAB165; 2.56 µM (active) with W2; 0.944 µM (active) in the experiment with HEK293; 1.68 µM (active) with NIH3T3; 0.531 µM (active) with WaGa. Besides, the max response in the experiment on KB-3-1 was -17.8%. Further, the Potency result in the experiment on CAOV3 is “inactive”.

On to `C#C[C@]1(O)CC[C@H]2[C@@H]3CCc4cc(OC5CCCC5)ccc4[C@H]3CC[C@@]21C`, for which the Potency entry with TAB165, in the experiment on MCC-13, in the experiment on MCC-26, with C33A, in the experiment with CAOV3 and with CASKI was “inactive” in each case. Moreover, the max response in the experiment with CRL-7250 was 0.636%; in the experiment on KB-3-1, -14.7%.

Regarding `CCN(CC)CCOc1ccc(C(O)(Cc2ccc(Cl)cc2)c2ccc(C)cc2)cc1` (stereo not given), the Potency with TAB165 is 10 µM (active); in the experiment with W2, 6.01 µM (active); in the experiment on HEK293, 9.44 µM (active); in the experiment on KB-3-1 it was 16.4 µM (active); in the experiment with MKL-2, 7.5 µM (active); in the experiment with WaGa, 18.8 µM (active).

On to `CCN(CC)C(=O)/C(C#N)=C/c1cc(O)c(O)c([N+](=O)[O-])c1`, for which the Potency entry in the experiment with TAB113, in the experiment with W2, in the experiment with MCC-13, in the experiment on MCC-26, with C33A and in the experiment on CAOV3 was “inactive” throughout. Also, the Potency entry with CASKI is “inactive”. For the same compound, the max response is -12.8% with HEK293, -5.03% with HaCat [1] and 3.63% in the experiment with KB-3-1.
